Molecules are shown by their SMILES. “And” between values parts separate entries of the source, which are not always exact repeats. Equal entries are not always repeated. ± gives the uncertainty stated by the source.

The subject of the test is HEK293T-Rex ERSE-FLuc. The test is described as follows: ERSE-FLuc reporter activation, triplicate confirmation, relative to 500 nM thapsigargin (% of thapsigargin); higher = stronger ATF6/ERSE reporter activation. The following applies: 6.8 µM; 18 h; screen: confirmation. On the procedure: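 HEK293T-Rex cells stably expressing the ERSE-firefly luciferase (BiP promoter, ATF6-preferring) or XBP1-splicing Renilla luciferase (IRE1/XBP1s) reporter, 1536-well plates, compound at 6.8 µM for 18 hr at 37 °C; luminescence read […] and expressed as % activation = 100*(compound - median DMSO)/(median 500 nM thapsigargin - median DMSO). Primary screen was single-pass; confirmation screen in triplicate (mean ± SD).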
The compound `O=C(CCCN1CCC2(CC1)C(=O)NCN2c1ccccc1)c1ccc(F)cc1` registered an ERSE-FLuc reporter activation of 163 ± 21.

In turn, `O=C(CCCN1CCC2(CC1)C(=O)N(Cc1cccc(F)c1)CN2c1ccccc1)c1ccc(F)cc1` came in with an ERSE-FLuc reporter activation of 215 ± 16. Then `CC(=O)NC1C(OC2OC(CC(O)C3OC(n4ccc(=O)[nH]c4=O)C(O)C3O)C(O)C(O)C2NC(=O)/C=C\CCCCCCCCCC(C)C)OC(CO)C(O)C1O` (stereo not given), with 162 ± 5.7; and `CNc1ccc2oc(C[C@H]3O[C@@]4(CC[C@H]3C)O[C@H]([C@H](C)C(=O)c3ccc[nH]3)[C@H](C)C[C@H]4C)nc2c1C(=O)O`, with 63.9 ± 3.1; and `C/C=C(/C)C(=O)O[C@H]1C(C)=C2[C@H]([C@@H]1OC(=O)CCCCCCC)[C@@](C)(OC(C)=O)C[C@H](OC(=O)CCC)[C@@]1(O)[C@H]2OC(=O)[C@@]1(C)O`, with 109 and 88.

(Values after the supplement of paper PMC4954754.)
